Source: PubChem BioAssay
NSD2 inh = NSD2 (human) methyltransferase inhibition; O96028; NSD2 peptide methylation, AlphaScreen, 120 min; inhibition, % at 12.5 µM; hit rate 0.54% among 310,000; in the data active = inhibition above about 50%
CASP6 VEID inh = caspase-6 (human) enzyme inhibition; P55212; purified caspase-6, Z-VEID-R110 cleavage fluorescence; inhibition, % at 12.5 µM; hit rate 0.53% among 350,000; AID 686996;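 active = mean inhibition across replicates at least about 35%, with every replicate also reaching that limit, limit read from the data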;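 also: 0% = median of neutral control wells and 100% = no fluorescence left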
Target sequence (P55212 24-179 limits assumed): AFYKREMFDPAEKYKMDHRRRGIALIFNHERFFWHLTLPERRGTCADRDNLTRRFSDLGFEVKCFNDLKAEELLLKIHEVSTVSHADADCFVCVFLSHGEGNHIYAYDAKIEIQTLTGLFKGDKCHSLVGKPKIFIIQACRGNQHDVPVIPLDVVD
Target sequence (P55212 194-293 limits assumed): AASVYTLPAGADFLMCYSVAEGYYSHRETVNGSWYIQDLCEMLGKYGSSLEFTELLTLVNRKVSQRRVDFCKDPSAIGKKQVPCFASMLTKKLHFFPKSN
PfHsp90 yeast 2 = growth inhibition of yeast expressing Plasmodium Hsp90 | S. cerevisiae expressing PfHsp90, BacTiter-Glo ATP, 48 h; yeast lacking PDR1 and PDR3 efflux regulators | inhibition, % at 9.4 µM | hit rate 0.32% among 310,000 | AID 504621;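 active = every replicate shows inhibition above about 80%, whatever the replicate mean, limit read from the data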;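 also: 0% = DMSO neutral controls and 100% = 20 µM radicicol positive controls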
ARNT-TACC3 inh = ARNT/TACC3 interaction disruption | AlphaScreen His-ARNT PAS-B/GST-TACC3 binding, luminescence; TACC3 fragment carries E629A point mutation | Q9Y6A5 | hit rate 0.66% among 390,000 | inhibition, % at 9.99 µM;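 active = mean inhibition of replicates at least 50% and at least half of replicates each reaching 50%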;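 also: 0% = complete ARNT plus TACC3 wells and 100% = ARNT alone without TACC3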
SIRT5 block = blocks human SIRT5 desuccinylation of peptide. inhibition, % at 15 µM. AID 652115. Q9NXA8. hit rate 1.1% among 330,000. Purified SirT5, succinyl-peptide AMC, trypsin-coupled fluorescence; in the data active = inhibition above about 15%
Target sequence (Q9NXA8 whole entry, looked up): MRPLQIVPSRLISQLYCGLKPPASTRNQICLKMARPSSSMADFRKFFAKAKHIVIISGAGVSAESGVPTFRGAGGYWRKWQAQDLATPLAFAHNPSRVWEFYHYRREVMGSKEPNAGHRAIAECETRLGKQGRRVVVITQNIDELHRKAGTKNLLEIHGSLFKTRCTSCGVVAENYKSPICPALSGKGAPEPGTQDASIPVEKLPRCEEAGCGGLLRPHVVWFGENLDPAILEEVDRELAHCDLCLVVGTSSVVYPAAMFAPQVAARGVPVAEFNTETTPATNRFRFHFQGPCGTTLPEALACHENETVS
* marks the source's active call; other numbers are inactive results. An excerpt weighted towards active compounds, which were near 2.1% of everything screened.

What do the screens show for `CCC(=O)N(C)C[C@H]1Oc2ncc(C#CC(C)(C)O)cc2C(=O)N([C@H](C)CO)C[C@H]1C`?
CASP6 VEID inh: -1; ARNT-TACC3 inh: -9; SIRT5 block: -1

What do the screens show for `O=C(C[C@H]1C[C@@H]2c3cc(NC(=O)Nc4ccccc4F)ccc3O[C@@H]2[C@H](CO)O1)NCCc1ccccc1`?
CASP6 VEID inh: -2; ARNT-TACC3 inh: -5; SIRT5 block: 2

Results for C[C@H]1CN([C@@H](C)CO)C(=O)Cc2cc(NC(=O)Nc3ccc(C(F)(F)F)cc3)ccc2O[C@H]1CN(C)Cc1ccc(C(=O)Nc2ccccc2N)cc1 ?
CASP6 VEID inh: 0; ARNT-TACC3 inh: -24; SIRT5 block: 20*

How did CC(NC(=O)CCC(=O)Nc1ccccc1O)c1ccccc1 (centres undefined) do in these assays?
NSD2 inh: -1; CASP6 VEID inh: 0; SIRT5 block: 13

Results for CC(C)CC#Cc1cnc2c(c1)C(=O)N([C@H](C)CO)C[C@@H](C)[C@@H](CN(C)C(=O)Cc1cccnc1)O2 ?
CASP6 VEID inh: -1; ARNT-TACC3 inh: -4; SIRT5 block: 1

Results for CN(C)CCN(Cc1cccs1)S(=O)(=O)c1csc(C(N)=O)c1 ?
NSD2 inh: 0; CASP6 VEID inh: 25; PfHsp90 yeast 2: 0; ARNT-TACC3 inh: 3; SIRT5 block: 33*

Results for Cc1nnc(SCC(=O)N(C)C2CCCCC2)n1C ?
NSD2 inh: 6; CASP6 VEID inh: 55*; PfHsp90 yeast 2: -7; ARNT-TACC3 inh: -5; SIRT5 block: -2

What do the screens show for `C[C@H](CO)N1C[C@H](C)[C@@H](CN(C)Cc2ccc(C(F)(F)F)cc2)Oc2ccc(N(C)C)cc2CC1=O`?
CASP6 VEID inh: -4; ARNT-TACC3 inh: 15; SIRT5 block: 17*

Results for CCOC(=O)c1ccccc1NS(=O)(=O)c1ccc(OCC)cc1 ?
NSD2 inh: -2; PfHsp90 yeast 2: 10; ARNT-TACC3 inh: -14

What do the screens show for `C[C@@H]1CN([C@@H](C)CO)C(=O)Cc2cc(NS(=O)(=O)c3cccs3)ccc2O[C@@H]1CN(C)C(=O)NC1CCCCC1`?
CASP6 VEID inh: 2; ARNT-TACC3 inh: -19; SIRT5 block: -3

Results for C[C@@H]1CN([C@H](C)CO)S(=O)(=O)c2ccc(C#Cc3cccc(F)c3)cc2O[C@@H]1CN(C)C(=O)NC1CCCCC1 ?
CASP6 VEID inh: -1; ARNT-TACC3 inh: 1; SIRT5 block: 17*

Results for Cc1ccc(NC2=C/C(=N/S(=O)(=O)c3cccs3)c3ccccc3C2=O)cc1 ?
NSD2 inh: 34; CASP6 VEID inh: 2; PfHsp90 yeast 2: 20; ARNT-TACC3 inh: 9; SIRT5 block: 0

Results for CCN(CC)C(=O)[C@H]1CC(CC(=O)NCc2ccc(OC)c(OC)c2)C(=O)N2CCc3c([nH]c4ccccc34)[C@]12C (some centres undefined) ?
CASP6 VEID inh: 4; PfHsp90 yeast 2: 20; ARNT-TACC3 inh: 1; SIRT5 block: 3

How did CC(C)NC(=O)N1CC[C@@H]2[C@H]1c1cc(-c3ccccc3)ccc1N(C)[C@H]2CO do in these assays?
CASP6 VEID inh: -4; ARNT-TACC3 inh: 5; SIRT5 block: -10

How did COc1ccccc1OCC(=O)NCC1CCCN(C(=O)c2ccccc2C(C)=O)C1 (centres undefined) do in these assays?
NSD2 inh: 1; CASP6 VEID inh: 2; PfHsp90 yeast 2: 18; ARNT-TACC3 inh: -3; SIRT5 block: 17*

How did CN1c2ccc(C3=CCCCC3)cc2[C@@H]2[C@@H](CCN2C(=O)C2CCCCC2)[C@@H]1CO do in these assays?
SIRT5 block: 18*

Results for COc1ccc(C[C@H]2CN3C(=NC[C@@H]3Cc3ccc(O)cc3)N2C[C@H](C)NC(=O)CCC2CCCCC2)cc1 ?
CASP6 VEID inh: 6; ARNT-TACC3 inh: 7; SIRT5 block: 31*

Results for COc1cccc(-c2ccc([C@@H]3[C@@H](CO)N(C(C)=O)C34CN(C(C)=O)C4)cc2)c1 ?
CASP6 VEID inh: 3; SIRT5 block: 1

What do the screens show for `C[C@@H]1CN([C@H](C)CO)C(=O)c2cc(NS(C)(=O)=O)ccc2O[C@@H](C)CCCCO[C@H]1CN(C)Cc1ccc(C(F)(F)F)cc1`?
ARNT-TACC3 inh: 12

What do the screens show for `C[C@@H]1CN([C@@H](C)CO)C(=O)c2c(c3ccccc3n2C)-c2ccccc2CO[C@@H]1CN(C)Cc1cccc(O)c1`?
CASP6 VEID inh: 0; SIRT5 block: 23*

How did CCS(=O)(=O)N1CC(=O)N2[C@H](CO)[C@H](c3ccc(C4=CCCCC4)cc3)[C@@H]2C1 do in these assays?
SIRT5 block: 22*

How did CCC(=O)N1CC2(C1)[C@@H](c1ccc(-c3ccccc3C)cc1)[C@@H](CO)N2C(=O)CC do in these assays?
CASP6 VEID inh: -3; SIRT5 block: -2

Results for COCc1cn(CC[C@@H]2CC[C@@H](NC(=O)c3ccncc3)[C@H](CO)O2)nn1 ?
CASP6 VEID inh: 14; ARNT-TACC3 inh: -1; SIRT5 block: -1

Results for CCNC(=O)C[C@H]1CC[C@H]2[C@H](COc3ccc(NC(=O)Nc4ccc(C)cc4)cc3C(=O)N2C)O1 ?
CASP6 VEID inh: -1; ARNT-TACC3 inh: 0; SIRT5 block: -1

What do the screens show for `COc1cc(/C=N/NC(=S)Nc2cccc(S(=O)(=O)N(C)C)c2)cc(OC)c1O`?
NSD2 inh: -2; CASP6 VEID inh: -5; PfHsp90 yeast 2: 22; ARNT-TACC3 inh: 12; SIRT5 block: 1

Results for CN(C)/C=C/C(=O)c1ccc(N2CCN(c3ncc(C(F)(F)F)cc3Cl)CC2)cc1 ?
NSD2 inh: 0; PfHsp90 yeast 2: 109*

How did O=C(NCCN1CCOCC1)c1cc(-c2cccc(O)c2)on1 do in these assays?
NSD2 inh: -4; CASP6 VEID inh: -1; PfHsp90 yeast 2: -31; ARNT-TACC3 inh: -7; SIRT5 block: 1

How did Cc1ccc(S(=O)(=O)Oc2ccc3c(c2)O/C(=C\c2cccnc2)C3=O)cc1 do in these assays?
NSD2 inh: 0; PfHsp90 yeast 2: 12; ARNT-TACC3 inh: -8

What do the screens show for `O=C(CCN1CCCCC1)N[C@@H]1CC[C@@H](CCNC(=O)c2cc(Cl)cc(Cl)c2)O[C@@H]1CO`?
CASP6 VEID inh: -4; ARNT-TACC3 inh: 47*; SIRT5 block: 0

Results for CO[C@@H]1CN(C)C(=O)c2cc(NC(=O)C3CCC3)ccc2OC[C@H](C)N(Cc2cccnc2)C[C@@H]1C ?
CASP6 VEID inh: -2; ARNT-TACC3 inh: -3; SIRT5 block: -10
